Among all 310,000 compounds or so, about 14,000 (4.5%) showed an effect of 50% or more. Effects have a minus sign here. The full list was thinned out, with strong results kept by preference.
target: human ether-à-go-go-related gene (hERG) potassium channel (human, UniProt Q12809); experiment: primary screen, population patch clamp on CHO cells stably expressing hERG; higher = less effect of the substance
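Also: peak tail current of the secondary pulse compared with the same well before compound.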

Chain of human ether-à-go-go-related gene (hERG) potassium channel (Q12809 whole entry, looked up): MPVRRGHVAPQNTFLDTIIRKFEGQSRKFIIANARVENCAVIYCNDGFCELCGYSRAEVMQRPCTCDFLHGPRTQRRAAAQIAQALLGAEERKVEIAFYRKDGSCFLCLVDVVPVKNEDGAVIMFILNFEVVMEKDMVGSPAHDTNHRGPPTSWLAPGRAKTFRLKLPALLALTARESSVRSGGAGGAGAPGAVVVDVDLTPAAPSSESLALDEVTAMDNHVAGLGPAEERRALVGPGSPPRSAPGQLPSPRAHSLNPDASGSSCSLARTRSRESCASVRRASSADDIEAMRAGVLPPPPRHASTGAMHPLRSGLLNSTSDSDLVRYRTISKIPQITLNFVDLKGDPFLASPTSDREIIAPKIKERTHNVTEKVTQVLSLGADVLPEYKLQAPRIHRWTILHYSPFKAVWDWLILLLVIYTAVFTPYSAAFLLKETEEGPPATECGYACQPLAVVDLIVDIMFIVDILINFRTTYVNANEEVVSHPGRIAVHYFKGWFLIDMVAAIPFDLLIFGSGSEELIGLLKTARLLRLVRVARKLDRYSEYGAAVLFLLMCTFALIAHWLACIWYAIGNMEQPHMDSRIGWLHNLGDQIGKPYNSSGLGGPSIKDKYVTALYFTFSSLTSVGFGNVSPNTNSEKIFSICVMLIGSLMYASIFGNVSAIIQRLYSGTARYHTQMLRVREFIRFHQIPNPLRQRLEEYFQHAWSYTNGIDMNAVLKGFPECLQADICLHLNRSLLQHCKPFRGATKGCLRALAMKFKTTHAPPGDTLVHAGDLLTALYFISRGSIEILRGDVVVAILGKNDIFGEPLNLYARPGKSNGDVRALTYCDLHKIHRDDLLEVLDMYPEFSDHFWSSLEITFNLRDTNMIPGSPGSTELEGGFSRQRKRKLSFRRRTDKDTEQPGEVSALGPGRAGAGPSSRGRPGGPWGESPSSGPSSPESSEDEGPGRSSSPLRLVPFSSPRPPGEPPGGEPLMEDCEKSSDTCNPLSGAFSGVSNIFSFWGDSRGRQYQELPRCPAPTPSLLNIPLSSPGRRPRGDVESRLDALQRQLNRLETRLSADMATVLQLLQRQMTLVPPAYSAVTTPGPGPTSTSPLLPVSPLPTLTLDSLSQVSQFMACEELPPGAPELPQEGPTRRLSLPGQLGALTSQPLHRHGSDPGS

SMILES | hERG current change (%, negative = inhibition) at 10uM [%]
O=C(O)CC[N+](=O)[O-] | 15.3
O=C(CNc1ccc2c(c1)OCO2)N/N=C\c1ccccc1Cl | 3.98
CCOC(=O)C1(CCOc2ccccc2)CCN(Cc2cccc(-n3cccn3)c2)CC1 | -79.3
COc1cccc(C2CC(=O)C3=C(C2)Nc2ccccc2N(C(=O)CCC(=O)O)C3c2ccc(F)cc2)c1 (stereo not drawn) | 5.1
COc1ccccc1N1CCN(C(=O)c2cc3c(=O)n4ccccc4nc3s2)CC1.Cl | -53.2
O=C(O)c1cc2cc(F)ccc2[nH]1 | 16.2
COc1ccccc1C(=O)Nc1ccnn1C1CCN(Cc2cnn(C)c2C)CC1 | -63.7
O=C(CC1N=C2c3ccccc3N=C(SCc3ccccc3Cl)N2C1=O)NCc1ccco1 (stereo not drawn) | -47
O=C(c1ccc(OC2CCN(Cc3ccccc3C(F)(F)F)CC2)cc1)N1CCCCC1 | 2.01
COCC(=O)N1CCN(c2cccc(Cl)c2)CC1 | -8.46
COC(=O)CCC(=O)NNC(=O)CCC(=O)Nc1cccc(Cl)c1C | 6.61
COc1ccccc1NC(=O)COn1nnc2ccc(S(=O)(=O)N3CCOCC3)cc21 | 4.92
O=[N+]([O-])c1ccc(N2CCCCC2)cc1 | -16.5
c1coc(-c2nc3ccccc3nc2-c2ccco2)c1 | -4.79
CC1CCCC(NC(=O)CCNC(=O)c2ccc(Br)cc2)C1C (stereo not drawn) | -0.231
Cc1[nH]n(-c2ccc([N+](=O)[O-])cc2)c(=O)c1C=NCCN1CCN(C(=O)c2ccc(Br)cc2)CC1 | -76.6
Cc1cc(C)c(C#N)c(N2CCN(CCOc3ccc(Cl)cc3)CC2)n1 | -33.6
CC(=C/c1ccco1)/C=N/NC(=O)CSc1nnc(SCc2ccc(C)cc2)s1 | -3.37
CCSc1nnc(NC(=O)CSc2nccn2-c2cc(C)cc(C)c2)s1 | -2.92
O=C1[C@H]2[C@@H](C(=O)N1c1cccc3ccccc13)C1(C(=O)c3ccccc3C1=O)N1CCC[C@@H]21 | -69
CCCNC(=S)N1CCC(C(=O)c2ccc(F)cc2)CC1 | -8.84

SMILES | hERG current change (%, negative = inhibition) at 10uM [%]
O=C(COc1ccc(Cl)cc1)N1CCCCCCC1 | -12.2
Cc1cccc(-n2cc(CN(C)Cc3nccn3C)c(-c3cccc(F)c3)n2)c1 | -6.01
CCOC(=O)c1ccccc1N/C=C/C(=O)c1cccs1 | -14.9
Cc1cc(C)nc(N(C#N)Cc2ccccc2)n1 | -4.34
COc1cc2c(C(=O)N3CCN(c4cccc(Cl)c4)CC3)cn(C)c(=O)c2cc1OC | -53.1
C/C=C(/C)C(=O)O[C@@H]1[C@H](OC(C)=O)c2c(ccc3ccc(=O)oc23)OC1(C)C | -36
Cc1ccc(N(Cc2ccccc2)C(=O)c2ccc(S(=O)(=O)N3CCOCC3)cc2)cc1 | -28.5
COCc1cc(=O)n2[nH]cc(-c3ccccc3)c2n1 | 9.45
C=CCn1c(=O)c2ccccc2n2c(SCC(N)=O)nnc12 | 2.96
COc1cccc(NC(=O)CN2CCN(S(=O)(=O)c3ccc(F)cc3)CC2)c1 | -23.1
CC[C@H]1CN(C)C[C@@]2(C(=O)OC)Cc3c([nH]c4ccccc34)C(=O)C[C@@H]12 | 9.71
O=C(NCCc1ccccc1)c1cccnc1 | 7.59
COc1ccc(N2CCN(C(=O)COC(=O)Cc3ccc(F)cc3)CC2)cc1 | -20
COc1ccccc1N1CCN(CCCNC(=O)Nc2ccccc2)CC1 | -59.8
CC(C)C(=O)NC(=S)Nc1ccccc1N1CCN(C(=O)c2ccc(Cl)cc2)CC1 | -3.55
C=CCc1cc(Cl)ccc1OCCCNC(C)C.O=C(O)C(=O)O | -40.1
Cc1cc(-c2ccccc2)nc(SCc2ccc(C(=O)O)cc2)n1 | 23.8
Cc1cc(NCCCN2CCOCC2)n2ncc(-c3ccccc3)c2n1 | -21
C[n+]1c(/C=C/c2ccc(O)cc2)ccc2ccccc21.[I-] | -40.3
CCN(CC)CCN(CC(=O)N(C1CCCCC1)C1CCCCC1)C(=O)c1ccco1.O=C(O)C(=O)O | 23.2
CCOC(=O)C1=C(COC(=O)c2ncc(Cl)c(Cl)c2Cl)NC(=O)NC1C (stereo not drawn) | -60.6

From publication PMC4336329 (PLoS ONE, 2015)
